{"source": "the supplement of paper PMC4022240", "assay_in_all_cases": "peptide microarray binding signal (635 nm), min-max normalized on array (fraction of array maximum); higher = stronger binding", "key": {"[1]": {"target": "T1, HaloTag-ATRX ADD domain (163-292)", "T1 chain": "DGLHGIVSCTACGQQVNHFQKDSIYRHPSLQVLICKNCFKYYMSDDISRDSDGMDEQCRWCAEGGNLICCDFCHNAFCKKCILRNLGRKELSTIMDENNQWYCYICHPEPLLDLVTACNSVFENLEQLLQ", "how_it_was_run": "(§1)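 Two probe formats were used for 1 h at 4°C: biotin-labelled HaloTag reader fusions (10 nM to 1 μM) with streptavidin-Alexa Fluor 647, and rabbit histone antibodies (1:10,000 to 1:2,000) with anti-rabbit Alexa 647. Both were applied to nitrocellulose arrays of histone 13-mer peptide–cellulose conjugates printed in triplicate with a Cy3 tracer and blocked overnight at 4°C. Signal was read at 635 nm and misprints at 532 nm on an Axon GenePix 4000B. Binding signal is expressed as the triplicate-spot mean intensity, min-max scaled for each library.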"}, "[2]": {"target": "HaloTag-ING2 PHD (mouse Ing2 200-280)", "how_it_was_run": "as §1"}, "[3]": {"target": "anti-H3K4me3 antibody ab8580", "how_it_was_run": "as §1"}, "[4]": {"target": "anti-H3K9me3 antibody ab8898", "how_it_was_run": "as §1"}, "[5]": {"conditions": "peptide region: H3 112-124, peptide modifications: H3R116cit, binder concentration: 1:2,000 dilution"}, "[6]": {"conditions": "peptide region: H3 112-124, peptide modifications: H3R116cit, binder concentration: 1:10,000 dilution"}, "[7]": {"conditions": "peptide region: H3 112-124, peptide modifications: H3K122me3, binder concentration: 1:2,000 dilution"}, "[8]": {"conditions": "peptide region: H3 112-124, peptide modifications: H3K122me3, binder concentration: 1:10,000 dilution"}, "[9]": {"conditions": "peptide region: H4 1-13, peptide modifications: H4R3me2s, binder concentration: 1:2,000 dilution"}, "[10]": {"conditions": "peptide region: H4 1-13, peptide modifications: H4R3me2s, binder concentration: 1:10,000 dilution"}, "[11]": {"conditions": "peptide region: H3 112-124, peptide modifications: H3R116me2a, binder concentration: 1:2,000 dilution"}, "[12]": {"conditions": "peptide region: H3 112-124, peptide modifications: H3R116me2a, binder concentration: 1:10,000 dilution"}, "[13]": {"conditions": "peptide region: H3 112-124, peptide modifications: H3R116me2s, binder concentration: 1:2,000 dilution"}, "[14]": {"conditions": "peptide region: H3 112-124, peptide modifications: H3R116me2s, binder concentration: 1:10,000 dilution"}}, "note": "± gives the standard deviation.", "data": [{"binder": "IHAKRVTIMPKDI", "note": "[H3 112-124 I H A K Rcit V T I M P K D I]", "values": [{"measurement": "peptide microarray binding signal", "setting": "[1]; peptide region: H3 112-124, peptide modifications: H3R116cit, binder concentration: 50 nM", "value": "0.00583 ± 8.8e-05"}, {"measurement": "peptide microarray binding signal", "setting": "[1]; peptide region: H3 112-124, peptide modifications: H3R116cit, binder concentration: 500 nM", "value": "0.0207 ± 0.0059"}, {"measurement": "peptide microarray binding signal", "setting": "[2]; peptide region: H3 112-124, peptide modifications: H3R116cit, binder concentration: 10 nM", "value": "0.00895 ± 0.0012"}, {"measurement": "peptide microarray binding signal", "setting": "[2]; peptide region: H3 112-124, peptide modifications: H3R116cit, binder concentration: 100 nM", "value": "0.00992 ± 0.0023"}, {"measurement": "peptide microarray binding signal", "setting": "[3]; [5]", "value": "0.00451 ± 0.0016"}, {"measurement": "peptide microarray binding signal", "setting": "[3]; [6]", "value": "0.00359 ± 0.00055"}, {"measurement": "peptide microarray binding signal", "setting": "[4]; [5]", "value": "0.00177 ± 0.00034"}, {"measurement": "peptide microarray binding signal", "setting": "[4]; [6]", "value": "0.00179 ± 8.5e-05"}]}, {"binder": "IHAKRVTIMPKDI", "note": "[H3 112-124 I H A K R V T I M P Kme3 D I]", "values": [{"measurement": "peptide microarray binding signal", "setting": "[1]; peptide region: H3 112-124, peptide modifications: H3K122me3, binder concentration: 50 nM", "value": "0.00423 ± 4.3e-05"}, {"measurement": "peptide microarray binding signal", "setting": "[1]; peptide region: H3 112-124, peptide modifications: H3K122me3, binder concentration: 500 nM", "value": "0.0122 ± 0.00089"}, {"measurement": "peptide microarray binding signal", "setting": "[2]; peptide region: H3 112-124, peptide modifications: H3K122me3, binder concentration: 10 nM", "value": "0.00489 ± 0.00015"}, {"measurement": "peptide microarray binding signal", "setting": "[2]; peptide region: H3 112-124, peptide modifications: H3K122me3, binder concentration: 100 nM", "value": "0.0106 ± 0.00081"}, {"measurement": "peptide microarray binding signal", "setting": "[3]; [7]", "value": "0.000868 ± 3.3e-05"}, {"measurement": "peptide microarray binding signal", "setting": "[3]; [8]", "value": "0.00126 ± 7.5e-05"}, {"measurement": "peptide microarray binding signal", "setting": "[4]; [7]", "value": "0.0125 ± 0.002"}, {"measurement": "peptide microarray binding signal", "setting": "[4]; [8]", "value": "0.00381 ± 0.00041"}]}, {"binder": "SGRGKGGKGLGKG", "note": "[H4 1-13 S G Rme2s G K G G K G L G K G]", "values": [{"measurement": "peptide microarray binding signal", "setting": "[1]; peptide region: H4 1-13, peptide modifications: H4R3me2s, binder concentration: 50 nM", "value": "0.00304 ± 5.1e-05"}, {"measurement": "peptide microarray binding signal", "setting": "[1]; peptide region: H4 1-13, peptide modifications: H4R3me2s, binder concentration: 500 nM", "value": "0.0107 ± 0.0019"}, {"measurement": "peptide microarray binding signal", "setting": "[2]; peptide region: H4 1-13, peptide modifications: H4R3me2s, binder concentration: 10 nM", "value": "0.00161 ± 0.00016"}, {"measurement": "peptide microarray binding signal", "setting": "[2]; peptide region: H4 1-13, peptide modifications: H4R3me2s, binder concentration: 100 nM", "value": "0.00468 ± 0.0011"}, {"measurement": "peptide microarray binding signal", "setting": "[3]; [9]", "value": "0.000227 ± 2.2e-05"}, {"measurement": "peptide microarray binding signal", "setting": "[3]; [10]", "value": "0.00097 ± 4.3e-05"}, {"measurement": "peptide microarray binding signal", "setting": "[4]; [9]", "value": "0.000317 ± 3.5e-05"}, {"measurement": "peptide microarray binding signal", "setting": "[4]; [10]", "value": 0.000461}]}, {"binder": "IHAKRVTIMPKDI", "note": "[H3 112-124 I H A K Rme2a V T I M P K D I]", "values": [{"measurement": "peptide microarray binding signal", "setting": "[1]; peptide region: H3 112-124, peptide modifications: H3R116me2a, binder concentration: 50 nM", "value": "0.00257 ± 3e-05"}, {"measurement": "peptide microarray binding signal", "setting": "[1]; peptide region: H3 112-124, peptide modifications: H3R116me2a, binder concentration: 500 nM", "value": "0.00719 ± 0.00024"}, {"measurement": "peptide microarray binding signal", "setting": "[2]; peptide region: H3 112-124, peptide modifications: H3R116me2a, binder concentration: 10 nM", "value": "0.00322 ± 3.5e-05"}, {"measurement": "peptide microarray binding signal", "setting": "[2]; peptide region: H3 112-124, peptide modifications: H3R116me2a, binder concentration: 100 nM", "value": "0.007583 ± 5.2e-05"}, {"measurement": "peptide microarray binding signal", "setting": "[3]; [11]", "value": "0.000396 ± 1.8e-05"}, {"measurement": "peptide microarray binding signal", "setting": "[3]; [12]", "value": "0.000514 ± 1.1e-05"}, {"measurement": "peptide microarray binding signal", "setting": "[4]; [11]", "value": "0.00154 ± 0.0003"}, {"measurement": "peptide microarray binding signal", "setting": "[4]; [12]", "value": 0.00098}]}, {"binder": "IHAKRVTIMPKDI", "note": "[H3 112-124 I H A K Rme2s V T I M P K D I]", "values": [{"measurement": "peptide microarray binding signal", "setting": "[1]; peptide region: H3 112-124, peptide modifications: H3R116me2s, binder concentration: 50 nM", "value": "0.00574 ± 0.00016"}, {"measurement": "peptide microarray binding signal", "setting": "[1]; peptide region: H3 112-124, peptide modifications: H3R116me2s, binder concentration: 500 nM", "value": "0.0129 ± 0.00072"}, {"measurement": "peptide microarray binding signal", "setting": "[2]; peptide region: H3 112-124, peptide modifications: H3R116me2s, binder concentration: 10 nM", "value": "0.00645 ± 0.00026"}, {"measurement": "peptide microarray binding signal", "setting": "[2]; peptide region: H3 112-124, peptide modifications: H3R116me2s, binder concentration: 100 nM", "value": "0.014 ± 0.00075"}, {"measurement": "peptide microarray binding signal", "setting": "[3]; [13]", "value": "0.00215 ± 0.00015"}, {"measurement": "peptide microarray binding signal", "setting": "[3]; [14]", "value": "0.00285 ± 0.00021"}, {"measurement": "peptide microarray binding signal", "setting": "[4]; [13]", "value": "0.00341 ± 0.00018"}, {"measurement": "peptide microarray binding signal", "setting": "[4]; [14]", "value": "0.002306 ± 2.1e-05"}]}]}
